Screens: PubChem, several laboratories
Autofluor 339 – intrinsic fluorescence of library compounds, ex339/em460 – biochemical, MLSMR library, data from DPM-DC assay, artefact control, profiling panel; compound autofluorescence, ex339/em460 nm, NADH buffer; hits give high values; 1 = no-compound wells, NADH background; fluorescence fold increase at 10 µM; 5.5% of 65,000 active; AID 709, 2007;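 active = at 10 µM, mean starting fluorescence two-fold or more over control wells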;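 also: signal is the first read of a kinetic run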
Hsp90 inh – tumor Hsp90 inhibitors, primary screen, cell lysate, fluorescence polarization, NCI-N417 lysate. Heat shock protein HSP 90-alpha (Homo sapiens), P07900. Cy3B-geldanamycin FP displacement. inhibition, % at 30 µM. 0.35% of 64,000 active;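 active = inhibition above 50%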;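 also: 0% = tracer plus lysate wells and 100% = tracer alone without lysate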
DUSP1 inh – MKP-1 phosphatase inhibitors, primary screen, biochemical, in vitro. recombinant MKP-1, OMFP hydrolysis fluorescence. inhibition, %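 (compounds tested at a single concentration somewhere between 10 and 100 µM)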. 0.15% of 65,000 active;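 active = inhibition above about 50%, limit read from the data; inconclusive = inhibition over screen mean plus 3 SD, below that limit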;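 also: 0% = DMSO max control wells and 100% = wells with enzyme stopped by NaOH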
A340 absorber – compound light absorbance at 340 nm, profiling panel, artefact control, biochemical, MLSMR library, data from PS, PMK, MK assays; compound absorbance at 340 nm, fold over control; fold change at 10 µM; 65,000 tested, under 10 active;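 active = at 10 µM dose, initial 340 nm absorbance at least 2 fold that of control wells; inactive = change under 2 fold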;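 also: initial absorbance extrapolated from kinetic A340 decline of NADH oxidation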
Cdc25B block – inhibitors of Cdc25B phosphatase catalytic domain, primary screen, biochemical, OMFP fluorescence; M-phase inducer phosphatase 2 (Homo sapiens), P30305; inhibition, %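 (compounds tested at 10 µM final in the well)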; recombinant Cdc25B, OMFP fluorescence Ex485/Em525; 0.1% of 65,000 active; AID 368, 2006; in the data active = inhibition above about 50%
Target sequence (P30305 whole entry, looked up, the tested form may be a part): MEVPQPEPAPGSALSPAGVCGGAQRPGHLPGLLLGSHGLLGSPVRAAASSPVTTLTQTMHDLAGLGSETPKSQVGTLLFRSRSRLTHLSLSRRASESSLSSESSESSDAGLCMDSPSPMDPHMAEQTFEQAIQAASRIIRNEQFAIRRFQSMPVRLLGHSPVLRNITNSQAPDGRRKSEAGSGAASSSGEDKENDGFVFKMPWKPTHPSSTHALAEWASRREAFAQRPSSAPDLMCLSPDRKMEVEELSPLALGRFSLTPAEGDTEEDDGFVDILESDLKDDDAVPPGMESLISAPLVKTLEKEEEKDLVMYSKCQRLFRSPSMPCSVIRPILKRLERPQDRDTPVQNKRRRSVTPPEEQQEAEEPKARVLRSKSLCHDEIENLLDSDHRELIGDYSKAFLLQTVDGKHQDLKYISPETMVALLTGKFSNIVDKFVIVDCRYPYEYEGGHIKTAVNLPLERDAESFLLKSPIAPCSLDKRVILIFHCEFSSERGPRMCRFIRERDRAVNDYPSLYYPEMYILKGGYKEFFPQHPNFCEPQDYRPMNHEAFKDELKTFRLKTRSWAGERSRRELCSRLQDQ
NADH coupling – inhibitors of PK/LDH coupling enzymes, profiling panel, artefact control, biochemical, MLSMR library | coupled PK/LDH NADH assays, four targets | IC50, µM (highest dose often 10 µM), without a hit: at the top dose inhibition | 0.02% of 65,000 active;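 active = single-dose screening hits from any of four coupled enzyme assays that gave an IC50 when retested across doses; inconclusive = no clear call, values can overlap the other calls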;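 also: the DPM-DC format reads NADH fluorescence rather than 340 nm absorbance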
* = called active by the depositor; i = inactive; ? = inconclusive; · = no result given. Only some compounds are listed: those with a hit (about 5.7% of all), similar ones and a draw of the others.

SMILES	Autofluor 339	Hsp90 inh	DUSP1 inh	A340 absorber	Cdc25B block	NADH coupling
CCN(CCCn1c(SCC#N)nc2ccccc2c1=O)c1ccccc1	0.98	-2	29	1	-10	8%
CCOc1ccccc1NC(=O)CCC(=O)Nc1ccc2nc(N3CCN(C)CC3)cc(C)c2c1	3.8*	0	9	1.1	-2	6%
Cc1cc(N2CCOCC2)nc2ccc(NC(=O)CCC(=O)N3CCCCC3)cc12	4.7*	-5	-2	1	-17	7%
CCOC(=O)c1c(C)[nH]c(C)c1C(=O)CSc1nnc(-c2ccncc2)n1C	1.2	-1	-5	1	-1	3%
C=CCN=C(NC#N)SCC(=O)c1cccc(OC)c1	1.1	0	26	1	0	6%
COc1ccc(N2C(=O)CSC23C(=O)N2CCCc4cccc3c42)cc1 (configuration not stated)	1.1	67*	-18	1	-8	4%
CCOC(=O)c1cccnc1SCc1cc(=O)n2ccccc2n1	1.9	1	23	1.1	-7	13%
CC1=C(C)SC(=C(C#N)c2nnc(N3CCOCC3)n2-c2ccccc2)S1	1.1	1	-3	1	4	7%
CC(=O)c1c(C)nc(-c2ccc(Cl)cc2)nc1NC(=O)C(C)C	1.1	-6	1	1	-1	0%
CCOC(=O)c1sc(NC(=O)c2ccc(CC)s2)nc1C	3.3*	-7	20	1.1	1	2%
O=C(NC(O)C(=O)c1cccs1)c1cccnc1 (configuration not stated)	1.1	-5	14	0.99	-9	4%
O=C(CC1(O)C(=O)Nc2cc(Cl)cc(Cl)c21)c1ccccc1O (configuration not stated)	1.1	-15	-22	1	12	6%
CCOC(=O)c1c(C)[nH]c(C(=O)COC(=O)c2ccccc2NC(=O)c2ccco2)c1C	3.4*	-7	33	1.1	0	19%
CCOCCCn1c(=N)c(C(=O)Nc2cc(C)on2)cc2c(=O)n3ccccc3nc21	2.1*	-6	6	1	-11	1%
COc1cccc(C2NC(=O)NC(C)=C2C(=O)Nc2cccc(C)c2C)c1 (configuration not stated)	1.1	-2	-13	1	4	3%
N#Cc1c(N)c(C#N)c(-c2ccc3c(c2)OCO3)c2c1CCCC2	1.9	2	-7	1.1	-3	0%
c1ccc(-c2nc3ccccc3o2)nc1	1.1	-4	17	0.98	-7	5%
COc1ccc(-n2nc(C(=O)NCc3ccco3)c3c4ccccc4n(C)c3c2=O)cc1	4.8*	5	9	1.1	-2	4%
CCCCN(C(=O)NC(=O)C1=C(N2CCOCC2)/C(=C/c2ccccc2)CC1)S(C)(=O)=O	2.1*	·	19	1.1	-24	5%
O=C(Nc1nnc(-c2ccncc2)s1)C1CCCO1 (configuration not stated)	3.7*	-3	5	1.1	-1	3%
O=C(C1CCN(S(=O)(=O)c2cccc3cccnc23)CC1)N1CCN(c2ccc(Cl)cc2)CC1	1.1	0	35	1.1	-11	16%
COc1cccc2c1C(=O)c1c(O)c3c(c(O)c1C2=O)C[C@@](O)(C(C)=O)C[C@@H]3O[C@H]1C[C@H](N)[C@H](O)[C@H](C)O1	0.99	80*	6	0.99	-1	2%
CN1C(=O)c2ccccc2N(C)C1c1cccs1 (configuration not stated)	3.9*	-7	12	0.98	-18	6%
Cc1ccc(-c2cc(-c3ccccc3)c(C#N)c(N)n2)o1	5.1*	-2	-1	0.99	-7	18%
COC(=O)c1ccccc1NC(=O)c1cc(-c2cccs2)on1	2*	0	12	1	-10	11%
CC(C)NC(=O)Cn1cc(C#N)c2cc(Br)ccc21	1.1	-15	-5	1	-14	3%
O=C1C2C(C(=O)N1Cc1cccnc1)C1C=CC2C12CC2 (configuration not stated)	1.1	-6	-15	1	2	6%
CC(C)OCCCNC(=O)c1c(N)n(/N=C/c2ccccn2)c2nc3ccccc3nc12	1.4	-1	36	1.1	-3	4%
CN(C)c1oc(-c2cccs2)nc1C#N	2.4*	-8	-17	1.1	21	4%
